Source: the supplement of paper PMC10338343
± gives the standard deviation.

Assays:
[1] = system: MILI (PIWIL2) piRISC loaded with piRNA #1 (26 nt); assay: pre-steady-state target cleavage rate (min^-1); guide: piRNA #1 5'p-UGAGGUAGUAGGUUGUAUAGUAUCCA; higher = faster piRNA-guided slicing of the target; details: auxiliary factor: 500 nM mouse GTSF1;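 also: 1 nM active piRISC with 0.1 nM target library at 33 °C single turnover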
In short: (§1)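 Active affinity-purified piRISC carrying one synthetic guide (1 nM) was mixed with a transcribed, DNA-blocked target RNA library […] in HEPES–potassium acetate buffer at 33 °C for 0–8 or 0–960 min, with or without 500 nM GTSF1 partner protein. Uncleaved targets were then sequenced and normalised to depth and to weakly complementary targets. Three trials were pooled, and k3 was capped at 0.0001 min^-1. A burst-and-steady-state fit was applied to obtain the pre-steady-state cleavage rate.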

[2] = system: EfPiwi piRISC loaded with piRNA #1 (26 nt); assay: pre-steady-state target cleavage rate (min^-1); auxiliary factor: 500 nM Ephydatia muelleri Gtsf1; guide: piRNA #1 5'p-UGAGGUAGUAGGUUGUAUAGUAUCCA; MIWI and MILI are mouse PIWI proteins and EfPiwi is from a freshwater sponge; tags in brackets are library labels; higher = faster piRNA-guided slicing of the target
In short: as §1

Sequence | pre-steady-state target cleavage rate [1] | pre-steady-state target cleavage rate [2]
GGAGACGCUACUAUACAACCUACUACCUCA | 0.228 ± 0.019 | 0.163 ± 0.051
GGAGACCAAACUAUACAAGCUACUACCUCA | 0.179 ± 0.025 | 0.00675 ± 0.0052
GGAGACGAAACUAUACAACCUAGUACCUCA | 0.0663 ± 0.021 | 0.0035 ± 0.0025
GGAGACCAAACUAUACAACCUACUAGCUCA | 0.0778 ± 0.029 | 0.00453 ± 0.0034
GGAGUGGAUACGAUACAACCUACUACCUCA | 0.176 ± 0.011 | 0.0121 ± 0.0053
GGAGACGAUGACUAUACAACCUACUACCUCA | 0.151 ± 0.02 | 0.11 ± 0.039
GGAGUGGAUUCUAUACUACCUACUACCUCA | 0.155 ± 0.0078 | 0.00505 ± 0.0034
GGAGACCUAUCAUAUACAACCUACUACCUCA | 0.0423 ± 0.0085 | 0.0103 ± 0.0048
GGAGUGGAUACUAUACAACCUACUACGCUCA | 0.111 ± 0.015 | 0.00482 ± 0.0021
GGAGUCGAUAGUAUACAACCUACUACCUCA | 0.154 ± 0.011 | 0.0054 ± 0.0038
GGAGACCUAACUAAUACAACCUACUACCUCA | 0.103 ± 0.025 | 0.0103 ± 0.0044
GGAGAGGAUACUAUACAACCUACUACCCA | 0.0505 ± 0.014 | 0.0052 ± 0.0025
GGAGAGGAUACUAUACAACCUACCUACCUCA | 0.142 ± 0.013 | 0.00412 ± 0.0014
GGAGACGAUACUGUACAACCUACUACCUCA | 0.169 ± 0.018 | 0.0777 ± 0.025
GGAGACGAUACUAAACAACCAACUACCUCA | 0.00769 ± 0.0028 | 0.0024 ± 0.0017
GGAGAGGAUACUAUACAUCCUACUACGUCA | 0.00995 ± 0.003 | 0.00405 ± 0.0018
GGAGAGGAAACUAUACAUCCUACUACCUCA | 0.302 ± 0.029 | 0.00711 ± 0.0026
GGAGAGGAUACUAUACUACCUACUACCUCA | 0.173 ± 0.011 | 0.00925 ± 0.0043
GGAGACCAUACAUAUACAACCUACUACCUCA | 0.101 ± 0.013 | 0.0645 ± 0.025
GGAGACCUUACUAUACAACCUCCUACCUCA | 0.0597 ± 0.01 | 0.00545 ± 0.003

Sequence | pre-steady-state target cleavage rate [1] | pre-steady-state target cleavage rate [2]
GGAGACCUUACUAUACAUCCUACUACCUGA | 0.195 ± 0.033 | 0.00345 ± 0.0024
GGAGUGGAUACUUACAACCUACUACCUCA | 0.141 ± 0.012 | 0.0233 ± 0.011
GGAGACCUAACUAUACAACCUACCACCUCA | 0.0488 ± 0.014 | 0.00588 ± 0.0042
GGAGACCUAUCUCUACAACCUACUACCUCA | 0.0688 ± 0.0068 | 0.00937 ± 0.0045
GGAGACGAUACUAUACAACCCACUACCUCA | 0.0178 ± 0.0039 | 0.00638 ± 0.0022
GGAGACCAAACUAUACAACCUACUACCACA | 0.118 ± 0.028 | 0.00528 ± 0.0044
GGAGACGAUACUAUACAACCUACUUCGUCA | 0.0101 ± 0.0048 | 0.00672 ± 0.0024
GGAGAGGAUACUAUACAACCUACUACCAGA | 0.0384 ± 0.0076 | 0.00451 ± 0.0018
GGAGACGAUACUAUACAACCUACUACCAGA | 0.125 ± 0.02 | 0.00503 ± 0.0015
GGAGAGGAUACUAGUACAACCUACUACCUCA | 0.079 ± 0.011 | 0.0114 ± 0.0064
GGAGACGAAACUAUACAACCUACUACGUCA | 0.0713 ± 0.022 | 0.00245 ± 0.0024
GGAGUGGAUACUAUACAACCUACAUCCUCA | 0.00356 ± 0.0016 | 0.00282 ± 0.0012
GGAGACCUAUCUACUACAACCUACUACCUCA | 0.0541 ± 0.0097 | 0.00749 ± 0.0039
GGAGACGAUACCUAUACAACCUACUACCUCA | 0.104 ± 0.025 | 0.0601 ± 0.023
GGAGUGGAUACUAUACAACCUACUACCUUA | 0.112 ± 0.011 | 0.276 ± 0.095
GGAGACCAUACUAUACUACCUACUACCACA | 0.217 ± 0.021 | 0.0069 ± 0.0053
GGAGAGGAUACAAUACAACCUACUAGCUCA | 0.068 ± 0.011 | 0.00253 ± 0.0018
GGAGACCAUUCUAUACAACCUACUACCUGA | 0.0973 ± 0.016 | 0.00652 ± 0.0034
GGAGACCAUACUAUUCAACCUACUACGUCA | 0.0881 ± 0.013 | 0.00376 ± 0.0034
GGAGAGGAUACUAUACAACCUACUGCCUCA | 0.126 ± 0.014 | 0.00919 ± 0.0038

Sequence | pre-steady-state target cleavage rate [1] | pre-steady-state target cleavage rate [2]
GGAGACCAUACUAUACAACCUACAACGUCA | 0.0302 ± 0.012 | 0.00373 ± 0.0033
GGAGACGAUACUAUACAACCUACUACCGUCA | 0.125 ± 0.023 | 0.00873 ± 0.0037
GGAGACCUUACUAUACAACCUACUACACUCA | 0.15 ± 0.022 | 0.0028 ± 0.0026
GGAGACGAUUCUAAACAACCUACUACCUCA | 0.168 ± 0.012 | 0.00926 ± 0.0045
GGAGAGGUUACUAUACAACCUUCUACCUCA | 0.00963 ± 0.0021 | 0.00505 ± 0.0025
GGAGACGAUUCAAUACAACCUACUACCUCA | 0.104 ± 0.012 | 0.0447 ± 0.018
GGAGAGGAUACUAUACAACCUACUACGACA | 0.0606 ± 0.017 | 0.0044 ± 0.0023
GGAGACCAUACUAUACAACCUACUACCUGA | 0.155 ± 0.023 | 0.00567 ± 0.0018
GGAGACCAUACUAUACAACCUACUUGGAGA [g7:g23:cont:t1A] | 0.00469 ± 0.0036 | 0.00547 ± 0.0034
GGAGACCUAACUAUACAACCUACUACGACA | 0.118 ± 0.037 | 0.00325 ± 0.0029
GGAGACCUUACAUAUACAACCUACUACCUCA | 0.0595 ± 0.012 | 0.00546 ± 0.0041
GGAGACCUUACUAUAGAACCUACUACCUCA | 0.125 ± 0.015 | 0.00324 ± 0.0026
GGAGACCUAUGUAUACAACCUACUACCUUA | 0.0696 ± 0.0086 | 0.00547 ± 0.0039
GGAGACCAUACUAUACUACCUACUACCUCA | 0.158 ± 0.017 | 0.00859 ± 0.0036
GGAGAGGUAUCUAUACAACCUACUACCUCA | 0.0739 ± 0.0068 | 0.0113 ± 0.0061
GGAGACGAUACUAUACAACCUCCUACCUCA | 0.041 ± 0.0079 | 0.00579 ± 0.0016
GGAGACCUUACUAUACAACAUACUACCUCA | 0.0732 ± 0.0077 | 0.00974 ± 0.0063
GGAGUGGAUACUAUACAACCUACUACCUCG [g2:g26:cont:t1G] | 0.164 ± 0.011 | 0.0718 ± 0.025
GGAGACCUAUCUAUACAAGCUACUACCUGA | 0.125 ± 0.019 | 0.00244 ± 0.0023
GGAGAGCAUACUAUACAACCUUCUACCUCA | 0.0105 ± 0.0032 | 0.00445 ± 0.0027
